Reference: PubChem BioAssay (NCI)
Values joined by “and” are separate entries in the source; they are usually repeats but may differ in a detail not shown here. Equal entries are not always repeated. The panel holds about 83,000 compounds, 20% with a hit somewhere; the sample as a whole holds those more often.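 For each line, cells grew in 96-well plates with the test compound present at a single concentration for 48 hours.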 Active and inactive are the calls of the source. How the source made its calls: active means growth percent below 10; inactive means the rest.

Columns and labels:
Test in all cases: NCI-60 one-dose screen, 48 h (100 = growth as untreated, 0 = no growth, -100 = all killed)
Details in all cases: 10 µM unless noted
TK-10 renal = tested on: TK-10 renal
SK-MEL-2 melanoma = tested on: SK-MEL-2 melanoma
SN12C renal = tested on: SN12C renal
UO-31 renal = tested on: UO-31 renal
ACHN renal = tested on: ACHN renal
A498 renal = tested on: A498 renal
CCRF-CEM leukemia = tested on: CCRF-CEM leukemia
MOLT-4 leukemia = tested on: MOLT-4 leukemia
RPMI-8226 leukemia = tested on: RPMI-8226 leukemia
OVCAR-8 ovarian = tested on: OVCAR-8 ovarian
OVCAR-5 ovarian = tested on: OVCAR-5 ovarian
OVCAR-4 ovarian = tested on: OVCAR-4 ovarian
SK-OV-3 ovarian = tested on: SK-OV-3 ovarian
IGROV1 ovarian = tested on: IGROV1 ovarian
OVCAR-3 ovarian = tested on: OVCAR-3 ovarian
HS 578T breast = tested on: HS 578T breast
NCI/ADR-RES ovarian = tested on: NCI/ADR-RES ovarian
EKVX NSCLC = tested on: EKVX NSCLC
CAKI-1 renal = tested on: CAKI-1 renal
SR leukemia = tested on: SR leukemia

Measured: growth

C=C(C)C1CC2(C)C(C)CC(OC(=O)/C(C)=C\C)CC2C(OC(=O)/C(C)=C\C)C1O (stereo unspecified)
inactive: TK-10 renal 34.6% [100 µM] and 71% [100 µM]

Cc1c(Cl)cccc1NCN1C(=O)c2ccccc2C1=O
inactive: SK-MEL-2 melanoma 103% | SN12C renal 112% | UO-31 renal 82.8% | TK-10 renal 114% | ACHN renal 105% | A498 renal 101% | CCRF-CEM leukemia 105% | MOLT-4 leukemia 116% | RPMI-8226 leukemia 105% | OVCAR-8 ovarian 99.8% | OVCAR-5 ovarian 107% | OVCAR-4 ovarian 108% | SK-OV-3 ovarian 106% | IGROV1 ovarian 116% | OVCAR-3 ovarian 114% | HS 578T breast 118% | NCI/ADR-RES ovarian 110%

COc1cc(C(=O)N/N=C/c2ccc(N(C)C)cc2)cc(OC)c1OC
inactive: EKVX NSCLC 75.7% | SN12C renal 41.3% | ACHN renal 45.1% | CAKI-1 renal 68.3% | RPMI-8226 leukemia 19.6% | OVCAR-8 ovarian 21.2% | OVCAR-5 ovarian 44.5% | OVCAR-4 ovarian 61.7% | SK-OV-3 ovarian 10.9% | HS 578T breast 46.4%
active: A498 renal -3.05% | CCRF-CEM leukemia 8.58% | MOLT-4 leukemia -0.126% | SR leukemia 6.85% | OVCAR-3 ovarian -11.7% | NCI/ADR-RES ovarian -40.1%

O=C(Nc1cccc(-n2ccc3c(NC(=O)c4ccccc4)nccc32)c1)c1ccc(Cl)c(C(F)(F)F)c1
7.05% (active) and 75.7% (inactive): UO-31 renal
inactive: EKVX NSCLC 38% and 87.3% | TK-10 renal 93.1% | ACHN renal 13% and 53.5% | A498 renal 15.3% and 75.5% | OVCAR-8 ovarian 44.6% | OVCAR-5 ovarian 16.2% and 76.5% | SK-OV-3 ovarian 11.8% and 70.6% | HS 578T breast 90.1%
-25.3% (active) and 40.3% (inactive): CCRF-CEM leukemia
-40% (active) and 64.5% (inactive): SN12C renal
active: SR leukemia -21.7% and 4.99%
-33% (active) and 58.4% (inactive): NCI/ADR-RES ovarian
4.27% (active) and 56.4% (inactive): IGROV1 ovarian
-66.7% (active) and 42.8% (inactive): CAKI-1 renal
-47.6% (active) and 32.3% (inactive): RPMI-8226 leukemia
6.88% (active) and 70.1% (inactive): OVCAR-4 ovarian
-4.82% (active) and 10.3% (inactive): MOLT-4 leukemia
-86.6% (active) and 51.6% (inactive): OVCAR-3 ovarian

COc1ccc(C)cc1NC(=S)C#N
inactive: TK-10 renal 112% [100 µM] and 36.2% [100 µM]

N#C/C(=C1C=C/C(=N/O)C(Br)=C/1)c1ccccc1
active: SK-MEL-2 melanoma -22.3% | CCRF-CEM leukemia 4.04% | SR leukemia 7.83% | RPMI-8226 leukemia 6.28% | OVCAR-8 ovarian 1.66% | IGROV1 ovarian 4.78% | OVCAR-3 ovarian -3.84% | NCI/ADR-RES ovarian 9.55%
inactive: SN12C renal 32.7% | UO-31 renal 36.7% | TK-10 renal 45% | ACHN renal 24.5% | CAKI-1 renal 15.1% | A498 renal 63.7% | MOLT-4 leukemia 18.5% | OVCAR-5 ovarian 52.2% | OVCAR-4 ovarian 42.1% | SK-OV-3 ovarian 29.1% | HS 578T breast 42.6%

CCOC(=O)C(CNc1ccccc1)C(=O)OCC
inactive: SK-MEL-2 melanoma 109% | SN12C renal 105% | UO-31 renal 84.7% | TK-10 renal 106% | ACHN renal 102% | CAKI-1 renal 94.9% | A498 renal 98.5% | MOLT-4 leukemia 98.5% | SR leukemia 97% | RPMI-8226 leukemia 95.1% | OVCAR-8 ovarian 98.2% | OVCAR-5 ovarian 102% | OVCAR-4 ovarian 107% | SK-OV-3 ovarian 98.9% | IGROV1 ovarian 101% | OVCAR-3 ovarian 105% | HS 578T breast 109% | NCI/ADR-RES ovarian 103%
